From PubChem BioAssay (Tox21) come the findings set out here.

Results filed as inconclusive are left out. Values without a mark were called inactive. Calls of active or inactive are those of the source. Calls come from the whole dose curve; as a rule, active = well fitted cell-killing curve with a large enough effect in the repeat runs; inconclusive = weak or mixed curves, or effect the other way; inactive = no such curve, though single readings can be large or run the other way.
% is set by controls: 0 for no effect and ±100 for the full control effect; potency is the fitted concentration of half-maximal effect.

A short description of this test: qHTS assay to identify small molecule antagonists of the retinoid-related orphan receptor gamma (ROR-gamma) signaling pathway - cell viability counter screen (AID 1159520). Note: nearly all actives have a fitted effect of over 50% in size. The following applies: Tet-on RORgamma CHO cells viability, ATP luminescence, 16 h; series mostly up to 92.4 µM; activity, negative = cytotoxicity: at the top concentration. An excerpt:
U.S. Tox21 Program National Center for Advancing Translational Sciences [NCATS] NIH Chemical Genomics Center [NCGC] U.S. Environmental Protection Agency [EPA] National Institutes of Environmental Health Sciences [NIEHS] National Toxicology Program [NTP] U.S. Food and Drug Administration [FDA] Tox21 Assay Overview: Nuclear steroid hormone receptors are involved in many biological processes including inflammatory responses, cell proliferation, and apoptosis. Environmental factors or compounds disrupting these nuclear receptor pathways and gene expression may promote susceptibility to immunotoxicants and autoimmune diseases. One important group of these expression factors are the retinoid-related orphan receptors. To assess compounds that may interfere with the retinoid-related orphan receptor gamma (ROR-gamma) transcription factor, a cell-based luciferase assay was used. The CHO cell-based assay utilizes a TET-inducible ROR expression factor and ROR response element-LUC reporter gene. Reporter gene activity was induced using Doxycycline Hyclate and measured after 16 hr incubation. Tet-on ROR gamma CHO cells were used to screen against the Tox21 10K compound library for cytotoxicity by measuring the viability of the cells based on the quantitation of the ATP.
Tox21 Assay Protocol Summary: Tet-on ROR gamma CHO cells were dispensed at 1,000 cells in 4 uL of culture medium per well into white wall/solid bottom 1536-well plates using a Multidrop Combi (Thermo Scientific, Waltham, MA) dispenser. Following incubation at 37 C and 5% CO2 for 4 hr, 23 nL of compounds dissolved in DMSO, positive controls or DMSO only were transferred by a Pintool station (Kalypsys, San Diego, CA) and after 2 hr incubation at 37 C, one ul of 1 uM (final concentration) of Doxycycline Hyclate was added to all the wells by using a Flying Reagent Dispenser (FRD) (Aurora Discovery, San Diego, CA). After 16 hr incubation at 37 C and 5% CO2, 5 uL of CellTiter-Glo reagent (Promega Corporation, Madison, WI) was added to each assay plate using FRD. After 30 min incubation at room temperature, luminescence was quantified on a ViewLux plate reader (Perkin Elmer, Waltham, MA).
Regarding `Nc1c(Br)cc([N+](=O)[O-])cc1Br`, the “activity, negative = cytotoxicity” value was -8.41%. Still for that read-out and setting: the value for `CC/C=C(\C)C=O` was 5.94%; that for `Oc1ccc(Cl)cc1C1CCCC1` was -8.82%.

`CC(C)(C)c1cc(CCC(=O)OCCSCCOC(=O)CCc2cc(C(C)(C)C)c(O)c(C(C)(C)C)c2)cc(C(C)(C)C)c1O`: the “activity, negative = cytotoxicity” value was -4.48% [at 42.5 µM]. Turning to `Cc1ccc2n[nH]nc2c1`, the “activity, negative = cytotoxicity” value is 3.27%. The same measure, in the same setting: to `O=c1cc[nH]cc1` belongs -2.26%; to `CCN(CC)c1ccc(C=O)c(O)c1`, -1.01%; to `Cc1cccc(C)c1C`, 2.38%. On to `O=C(Cl)c1ccc(Cl)cc1Cl`, for which the Potency was 61.1 µM (active). Turning to `O=C(CCN1CCC(c2ccccc2)C1)c1ccc2c(c1)OCCO2` (stereo not given), the Potency was 26.6 µM (active). In the case of `Cc1c[nH]c(=O)[nH]c1=O`, the “activity, negative = cytotoxicity” value is 5.19%.

`CCN(CC)c1ccc(C=O)cc1`: the “activity, negative = cytotoxicity” value is -6.06%. Same read-out and setting: the value for `O=C1CCC/C=C\CCCCCCCCCC1` was -8.87%. As for `O=C(Nc1ccc([N+](=O)[O-])cc1)Nc1ccc([N+](=O)[O-])cc1` (tested in a mixture with another compound), the “activity, negative = cytotoxicity” value is -15.1% [at 42.5 µM]. With `C1CCSC1`, the “activity, negative = cytotoxicity” value is 0.704%. The same measure, in the same setting: to `CCn1c2ccccc2c2ccccc21` belongs -15.7%. Regarding `CCNc1nc(NC(C)(C)C)nc(OC)n1`, the “activity, negative = cytotoxicity” value was 0.814%. On the same count and under the same terms, to `CC1=CC[C@@H](C(C)(C)O)CC1` belongs 4.29%. Same read-out and setting: to `Nc1ccc(F)c([N+](=O)[O-])c1` belongs -4.64%.

Regarding `CC1(C)[C@H]2CC[C@]1(C)C(=O)C2`, the “activity, negative = cytotoxicity” value was -2.73%. On to `CC1(C)[C@H](C(=O)OCc2cccc(Oc3ccccc3)c2)[C@@H]1C=C(Cl)Cl`, for which the “activity, negative = cytotoxicity” value was 5.45%.

Consider `O=C1OCc2ccccc21`, for which the “activity, negative = cytotoxicity” value was -0.31%. On the same count and under the same terms, the value for `C/C(=C\c1ccc(C(=O)O)cc1)c1ccc2c(c1)C(C)(C)CCC2(C)C` was 0.986% [at 42.5 µM]; that for `Clc1ccc2c(Cl)ccnc2c1` was -2.04%. The same measure, in the same setting: to `CC(O)(c1ccc(Cl)cc1)c1ccc(Cl)cc1` belongs -29.7%; to `COc1cc(C(C)C)ccc1C`, -0.985% [at 19 µM]. In the case of `Cc1cc(Br)ccc1NC(=O)CCl`, the Potency is 27.3 µM (active). In the case of `O=C(c1ccccc1)c1ccc(Cl)cc1`, the “activity, negative = cytotoxicity” value was -5.62%. Take `CN1CCN(C)CC1`: the “activity, negative = cytotoxicity” value was 0.15%. On the same count and under the same terms, to `C=C(C)C1CCC(C)CC1O` (stereo not given) belongs -1.06%. For `COc1cc(/C=C/C(=O)CC(=O)/C=C/c2ccc(O)c(OC)c2)ccc1O`, the Potency was 48.9 µM (active). Regarding `C=Cc1ccncc1`, the “activity, negative = cytotoxicity” value is 8.14%. Still for that read-out and setting: the value for `c1ccc2c(c1)-c1ccc3ccc4cccc5cc-2c1c3c45` was -0.0547% [at 42.5 µM].

For `CC(CC(C)(C)C)CC(C)(C)CC(C)(C)C` (stereo not given), the “activity, negative = cytotoxicity” value is 5.37% [at 42.5 µM].

For the molecule `O=C1OC2(c3ccccc31)c1ccc(O)c(Br)c1Oc1c2ccc(O)c1Br`, the “activity, negative = cytotoxicity” value is -7.19%. On to `c1ccc2occc2c1`, for which the “activity, negative = cytotoxicity” value was 0.0591%. On the same count and under the same terms, the value for `CCc1c(C)cc(N)c(CC)c1N` was -0.581%; that for `N#CCCOCCC#N` was 2.17%; that for `[Cl][Dy]([Cl])[Cl]` was 0.648%. The same measure, in the same setting: to `O=[N+]([O-])c1ccc(CO)cc1` belongs -10.8%.
